Screening results from PubChem.
Shown are actives, neighbours in structure and some others; about 21% of the full set was active somewhere.
Pf growth 48h: inhibits P. falciparum growth in the first generation, 48 h; P. falciparum luciferase growth in erythrocytes, 48 h; Potency, µM (highest dose often 28.7 µM), actives largely listed as inhibitors; AID 504832; 5.9% of 310,000 active
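A one-generation exposure of luciferase-tagged malaria parasites in RPMI 1640/Albumax erythrocyte culture, 37 C and 5% CO2. Inhibition is inferred from decreased luminescence after adding detection reagent.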
CHX counter: counter-screen hit for Shiga toxin inhibitors, cycloheximide; cell reporter, cycloheximide protein synthesis inhibition counterscreen; max response, %; 12% of 300,000 active; in the data active = max response mostly above about 13%, no sharp cut-off; inactive = mostly below about 14%; also: read at 38.3 µM for the half of the compounds with a filed dose
Shiga inhibitor: Shiga toxin inhibition; Vero cells, Shiga toxin protein synthesis inhibition reporter; 9.2% of 290,000 active; AID 2315; inhibition, % at 38.7 µM; in the data active = inhibition mostly above about 28%, no sharp cut-off; inactive = mostly below about 43%
Pf growth 96h: P. falciparum growth inhibition at 96 hour, primary screen for plastid delayed-death inhibitors; P. falciparum luciferase reporter growth, 96 h; Potency, µM (top dose mostly 28.7 µM), most hits filed as inhibitors; 6.9% of 320,000 active; AID 504834
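Two parasite generations (96 h, 37 C, 5% CO2) of compound exposure in infected erythrocytes (0.05% parasitemia, 2% hematocrit). Luciferase-reporter P. falciparum; decreased luminescence indicates inhibited growth, aimed at apicoplast-acting delayed death.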
A number is an active result; 0 = inactive; ? = inconclusive; - = not tested or not shown. Unless noted, calls follow the shape of the dose curve; as a rule, active = well fitted inhibition curve with a large enough effect; inconclusive = small, poorly fitted or top-dose-only effect, or another doubt; inactive = no such curve, though single readings can be large or run the other way.

SMILES	Pf growth 48h	CHX counter	Shiga inhibitor	Pf growth 96h
Cc1cccc(CC(=O)N2CCC(n3nccc3NC(=O)C3CC3)CC2)c1	0	0	0	0
CCCC(C)NC(=O)c1ccc(-c2ccccc2)cc1 (stereo not given)	0	27.2	86.4	0
Cc1ccccc1-c1nc(CN(Cc2c(C)nn(C)c2C)C2CC2)c(C)o1	12µM	0	0	0
CCC1Nc2ncnc(N3CCOCC3)c2N(Cc2ccccc2)C1=O (stereo not given)	?	-	-	0
CC(C)Cn1c(-c2ccc(F)cc2)n[nH]c1=S	0	0	0	0
CC(Oc1ccc2c3c(c(=O)oc2c1)CCCC3)C(=O)NC1CC(C)(C)NC(C)(C)C1 (stereo not given)	14.7µM	0	0	9.28µM
CCC1CCCCN1C(=O)/C=C/c1ccc2c(c1)OCO2 (stereo not given)	0	9.8	0	?
C/C(=C\C(=O)N1CCc2ccccc21)C(=O)O	0	0	0	0
Cc1ccc(NC(=O)C(=O)NCCN2CCN(C(=S)Nc3ccccc3)CC2)cc1	0	0	0	?
Cn1ncnc2c(=O)n(C)c(=O)nc1-2	0.93µM	0	0	0
O=C(NCc1ccncc1)c1ccc(S(=O)(=O)Nc2ccccc2)cc1	0	-	-	0
O=C(c1cn(-c2ccccc2)nc1-c1cccs1)N1CCN(c2ccc(F)cc2)CC1	?	0	0	9.28µM
Cc1ccc(C(=O)NC2=NCCS2)cc1	0	34	85	0
O=C(COC(=O)c1n[nH]c2ccccc12)Nc1cccc(S(=O)(=O)N2CCOCC2)c1	?	0	0	?
Cn1ncc(Cl)c1C(=O)NCc1ccc(Cl)cc1	0	0	0	0
COc1ccc(N2C(=O)CC(c3ccc(OC(C)C)cc3)C2=O)cc1 (stereo not given)	-	0	0	7.38µM
O=C(/C=C/c1ccc2c(c1)OCO2)N1CCN(c2ccccc2F)CC1	0	0	0	0
CCn1c(NCc2cc(OC)c(OC)c(OC)c2)nc2ccccc21	0	0	0	0.23µM
Cc1onc(-c2c(Cl)cccc2Cl)c1/C(N)=N/OC(=O)N(C)C	?	0	0	?
O=S(=O)(NCCc1cn2ccccc2n1)c1ccc2c(c1)CCCC2	0	0	0	0
CN(Cc1ccccc1C#N)S(=O)(=O)c1cccs1	0	0	0	0
Cc1ccc(NC(=O)c2ccc(NS(=O)(=O)/C=C/c3ccccc3)cc2)nc1	?	0	0	0
O=C1C(Cc2ccccc2)Nc2ncnc(N3CCc4ccccc4C3)c2N1Cc1ccc(Br)cc1 (stereo not given)	10µM	-	-	13µM
Fc1ccc(Cn2nnnc2C(c2ccc(F)cc2)N2CC=C(c3ccc(F)cc3)CC2)cc1 (stereo not given)	0	0	0	13.1µM
Cc1c(OC(C)C(=O)NC2CC(C)(C)NC(C)(C)C2)ccc2c3c(c(=O)oc12)CCC3 (stereo not given)	?	0	0	?
SMILES	Pf growth 48h	CHX counter	Shiga inhibitor	Pf growth 96h
c1ccc(-c2csc(Nc3ccc4c(c3)OCCO4)n2)cc1	0	54	97	0
CCOc1ccccc1NC(=O)NC1(C(=O)NCc2cccnc2)CCCCC1	0	0	0	0
O=C(Nc1ccc2nn(-c3ccccc3)nc2c1)c1ccc(Br)o1	?	13.5	74.4	0
COC(=O)C1=C(c2c(C)noc2C)C[C@@H]2CC[C@H]1N2C(=O)N1CCc2cc(OC)c(OC)cc2C1	14.7µM	-	-	?
O=C(Nc1ccc(N2CCN(C(=O)c3ccco3)CC2)cc1)c1cccc(F)c1	?	22.2	0	?
Cc1cc(C(=O)N/N=C/C=C/c2ccccc2)n[nH]1	0	0	0	0
COc1ccccc1OC(C)C(=O)Nc1ccccc1C(=O)NCc1cccnc1 (stereo not given)	0	0	0	0
CCNC(=S)N=Nc1c(O)[nH]c2ccc(C(C)C)cc12	?	0	0	?
CCSc1ncc(Cl)c(C(=O)N(Cc2ccc(N(C)C)cc2)C2CCS(=O)(=O)C2)n1 (stereo not given)	10µM	0	0	0
Cc1ccc2nc(NC(=O)c3ccc(Cn4cc(Cl)cn4)o3)sc2c1	0	32.8	0	0
Cc1ccccc1C(=O)Oc1ccc(-c2csnn2)cc1	0	22	0	0
CC(C)[C@H](NC(=O)c1ccc(Br)cc1)C(=O)NC1CCCCC1	?	-	-	0
CC/C(=N\Nc1ccccc1[N+](=O)[O-])c1ccc(O)cc1	0	23.1	58.3	0
C/C(=N\NC(=O)c1c(Br)c(C)nn1C)c1cccc(NC(=O)c2ccccc2C)c1	0	0	0	0
O=C(NCCC(c1ccccc1)c1ccco1)c1cccs1 (stereo not given)	?	38	118	?
O=C(CSCc1ccccn1)Nc1ccccc1	0	22	38	-
Cn1c(=O)c2c(nc(N3CCN(c4ccccc4)CC3)n2CCCc2ccccc2)n(C)c1=O	?	0	0	0
COc1cccc(-c2ncc3ccccc3c2COC(=O)CCCC(=O)O)c1	0	-	-	?
C/C(=N\NC(=O)c1cc(C)[nH]n1)c1ccc(-c2ccccc2)cc1	?	0	55.2	?
Brc1ccc(CSc2ncn[nH]2)cc1	-	0	0	0
CC(C)N(C(=O)CSc1nc2ccccc2n1Cc1ccccc1F)C(C)C	10.4µM	0	0	0
COc1ccc(NC(=O)CSc2nnc(Cn3cnc4ccccc43)n2C)cc1	0	0	0	2.3µM
CCc1ccc(NC(=O)C(=O)NCCN2CCN(Cc3ccc([N+](=O)[O-])cc3)CC2)cc1	0	11	0	0
COc1ccc(NS(=O)(=O)c2cccc(C(=O)NNC(=O)c3ccc(=O)[nH]c3)c2)cc1	0	-	-	0
COc1ccc(OCC(=O)N2CCN(c3cccc(Cl)c3)CC2)cc1	-	0	0	?
SMILES	Pf growth 48h	CHX counter	Shiga inhibitor	Pf growth 96h
C/C(=N\NC(=O)c1cccc(Br)c1)c1cccc(NC(=O)c2ccc(C)o2)c1	0	27.8	42.1	0
CC1(C)CC(=O)N(c2cccc(C(F)(F)F)c2)C(=O)C1	0	0	0	0
O=C(O)C/C(=C\c1ccc(N2CCOCC2)c([N+](=O)[O-])c1)c1nc2ccccc2s1	?	20	0	?
CN(C)CCNC(=S)Nc1cccc(Cl)c1	0	0	0	0
O=C(CC1C(=O)NCCN1Cc1cccc(F)c1F)NCCCC1CCCC1 (stereo not given)	0	0	0	?
CCCc1c(C)nc2ccc(OC)cc2c1SCCC(=O)O	0	0	0	11.7µM
CCCc1nnc(NC(=O)Cn2c(=O)oc3cc(Br)ccc32)s1	-	0	0	0
Cc1ccc(C(=O)NC2=NCCS2)cc1Cl	0	38	44	0
Cc1ccc(/C=C/C(=O)N2CCc3ccccc32)o1	0	50	103	0
COC(=O)C1=C(c2ccc(-c3ccccc3)c(F)c2)C[C@@H]2CC[C@H]1N2C(=O)NCCOc1ccccc1Cl	10.4µM	-	-	?
CCC/C=C1/CCCOC(C(=O)NCc2ccc(C)o2)(C(F)(F)F)C1 (stereo not given)	-	0	0	-
CCCCc1cc(=O)oc2cc(C)cc(OCC(=O)NCCN3CCOCC3)c12	?	0	0	?
CC(=O)c1c(C)[nH]c(C(=O)Nc2nccs2)c1C	0	40	93	0
COc1ccc(C(c2nnnn2Cc2ccc(F)cc2)N2CCN(c3ccccc3)CC2)cc1 (stereo not given)	11.7µM	0	0	?
CC(C)c1ccc(-n2cnn(-c3ncccc3[N+](=O)[O-])c2=O)cc1	0	34	77	0
O=C(NCc1ccco1)c1ccc(Cl)c(S(=O)(=O)N2CCCC2)c1	9.28µM	-	-	2.62µM
CCOc1ccccc1NC(=O)C1Cc2ccccc2CN1S(C)(=O)=O (stereo not given)	?	0	0	11.7µM
Cc1ccc(-c2nnc(N3CCN(C(=O)CSc4ncn[nH]4)CC3)c3ccccc23)cc1	10µM	0	0	-
